Assay results reported in PubChem BioAssay (NCI).
The panel holds about 83,000 compounds, 20% with a hit somewhere; the sample as a whole holds those more often.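 Method: cells in 96-well plates; compound added at one concentration; 48 h incubation; percent growth measured; values under 10 scored active.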 Values without a mark were called inactive. Active and inactive are the calls of the source.

Legend:
Test in all cases: NCI-60 one-dose screen, 48 h (100 = growth as untreated, 0 = no growth, -100 = all killed)
Settings in all cases: 10 µM unless noted
NCI-H23 lung = tested on: NCI-H23 lung
NCI-H226 lung = tested on: NCI-H226 lung
NCI-H322M lung = tested on: NCI-H322M lung
HOP-62 NSCLC = tested on: HOP-62 NSCLC
NCI-H460 lung = tested on: NCI-H460 lung
HOP-92 NSCLC = tested on: HOP-92 NSCLC
NCI-H522 lung = tested on: NCI-H522 lung
A549/ATCC NSCLC = tested on: A549/ATCC NSCLC
786-0 renal = tested on: 786-0 renal
COLO 205 colon = tested on: COLO 205 colon
DU-145 prostate = tested on: DU-145 prostate
K-562 leukemia = tested on: K-562 leukemia
MALME-3M melanoma = tested on: MALME-3M melanoma
MDA-MB-231 breast = tested on: MDA-MB-231 breast
RXF 393 renal = tested on: RXF 393 renal
SF-268 CNS = tested on: SF-268 CNS
SF-295 CNS = tested on: SF-295 CNS
SF-539 CNS = tested on: SF-539 CNS
UACC-257 melanoma = tested on: UACC-257 melanoma
M14 melanoma = tested on: M14 melanoma

SMILES	growth (NCI-H23 lung) [%]	growth (NCI-H226 lung) [%]	growth (NCI-H322M lung) [%]	growth (HOP-62 NSCLC) [%]	growth (NCI-H460 lung)	growth (HOP-92 NSCLC)	growth (NCI-H522 lung)	growth (A549/ATCC NSCLC) [%]	growth (786-0 renal)	growth (COLO 205 colon)	growth (DU-145 prostate)	growth (K-562 leukemia)	growth (MALME-3M melanoma)	growth (MDA-MB-231 breast)	growth (RXF 393 renal)	growth (SF-268 CNS) [%]	growth (SF-295 CNS)	growth (SF-539 CNS)	growth (UACC-257 melanoma) [%]	growth (M14 melanoma)
C=C1C(=O)O[C@H]2[C@H]1CC/C(COC(=O)NCCOCCOCC(=O)Nc1ccc(OC)c(C(N)=O)c1O)=C\CC[C@@]1(C)O[C@@H]21	78.5	89.8	96.9	84	95.8%	24.2%	-11% (active)	84.1	62.1%	8% (active)	76.9%	25.6%	62.1%	52%	-9.54% (active)	81.9	97.7%	37%	57.1	60.4%
N#Cc1c(-c2ccccc2)nc(SCC(=O)Nc2nc(-c3ccc(Cl)cc3)cs2)[nH]c1=O	84.1	95.9	97.9	90.2	106%	80.7%	77.6%	94.6	96.2%	106%	113%	94.2%	129%	120%	110%	103	98.2%	100%	97.4	93.7%
NCCCNc1nc2ccccc2c2c(=O)c3cccc(F)c3sc12	50.5	64.1	46.8	48.1	-57% (active)	35.8%	38.7%	24	52.6%	-43.7% (active)	12.6%	-28.2% (active)	80%	6.07% (active)	52.4%	45.9	72.8%	44.2%	93.5	10%
O=C(S)CNC(=O)c1ccccc1	94.3	101	95.1	92.7	105%	74.7%	86.4%	99.8	98.1%	107%	98.8%	95.1%	84.2%	97.6%	92.7%	86.5	111%	93.4%	98	95.9%
CCCCn1c(=O)c(-c2cc(-c3ccc(Cl)cc3)nc(-c3ccc(Cl)cc3)c2)cc2ccc(Cl)cc21	97.8	98.5	98.4	97.5	106%	88.3%	98.4%	105	103%	105%	108%	97.8%	98.5%	96.5%	103%	94.2	100%	96.1%	101	107%
COc1ccc(/C=C(/C#N)n2nnc3cccc(F)c32)cc1	14.6	60.4	25.2	38.1	4.61% (active)	-2.46% (active)	-24.6% (active)	37	10.6%	1.85% (active)	-10.7% (active)	12.8%	32.5%	0.925% (active)	-37.9% (active)	28.2	16%	-39.3% (active)	41.1	-27% (active)
O=c1c2cc(F)ccc2sc2c(NCCO)nc3ccccc3c12	95.6	103	99.7	105	112%	110%	91.1%	101	104%	114%	112%	98.3%	120%	98.1%	109%	103	104%	99.9%	104	114%
COc1cc2cc(Oc3ccc(NC(=O)Nc4ccc(Cl)c(C(F)(F)F)c4)cc3)c(C)nc2cc1OCCN1CCOCC1	10.5	34.9	61.1	27.6	8.67% (active)	20.5%	20.7%	12.7	29.2%	-28.3% (active)	25.2%	9.9% (active)	37.7%	38.4%	43.7%	32.2	0.751% (active)	41.7%	14.1	19.2%
O=C(Nc1ccc(Cl)cc1F)c1ccccc1O	17	25.6	36.3	42.6	27.5%	-14.5% (active)	11%	46.3	50.6%	98.2%	43.1%	29.5%	-6.47% (active)	39.1%	42.5%	43.1	69.7%	48.9%	14.1	46.4%
CCCCCCCCCCCCCCCCCCOc1ccc(CC(=O)OCC[N+]2(C)CCCCC2)cc1	86.7	101	96.4	101	101%	97.8%	89.2%	88.9	92.8%	103%	107%	83.9%	98.8%	100%	102%	100	110%	99.4%	96	99.8%
COc1cccc(-c2nc(-c3ccc(NC(=O)OC(C)C)cc3)[nH]c2-c2ccnc(Br)c2)c1	15.7	31.2	35.4	22.7	16.7%	40.7%	26.8%	29	0.518% (active)	25.7%	36%	6.01% (active)	21.8%	37.3%	-33.9% (active)	40.5	-35.6% (active)	10.5%	45.3	29.9%
CCCCCCNC(=O)Oc1ccc(/C(=C(\C)c2ccc(Cl)cc2)c2ccc(OCCCN(C)C)cc2)cc1	80.5	110	81.7	97	32.7%	58.6%	83.7%	63.5	56.8%	23.8%	84.9%	-28.4% (active)	68.6%	79.2%	80.1%	77	97.5%	87.9%	60	76.7%
O=S(=O)(Nc1ccc(-c2nc(-c3cccc(OCCN4CCOCC4)c3)c(-c3ccnc(Br)c3)[nH]2)cc1)c1ccccc1	35.5	48.1	53.5	40.3	28.4%	22%	32.8%	30.4	13.2%	39.3%	59.5%	3.42% (active)	44%	36.8%	-15.1% (active)	41.3	2.79% (active)	38.1%	53.1	36.8%
O=c1[nH][n+](-c2ccc(Br)cc2)no1	88.8	72.5	72.2	75.5	28.3%	84.1%	49.3%	48.1	59%	56.2%	57.9%	10.9%	60.3%	68.7%	105%	32.8	21.3%	7.06% (active)	55	74%
C=C1CC[C@H](C(C)C)[C@@H]2[C@H]1[C@H]1CC(=C)[C@@H](O)CC[C@@](C)(O)[C@@H]2O1	81.6	95.2	95.4	84.3	108%	86.3%	89.5%	86.2	82.6%	117%	102%	97.8%	98%	105%	108%	94.7	98.4%	98.1%	86.2	98.6%
